Laboratory results taken from PubChem BioAssay (NCATS).
Unmarked numbers belong to inactive results. Inconclusive results are not listed. A call without a number means that no potency is given here. Activity calls are given as the source filed them. Calls follow the shape of the dose curve; as a rule, active = well fitted curve in the direction sought with a large enough effect; inconclusive = small, poorly fitted or top-dose-only effect, or another doubt; inactive = no such curve, though single readings can be large; an effect the other way counts as inactive or inconclusive. Numbered stars: 1 amine (or outer) side, 2 acyl side, 3 side chain; on linkers, the order of the positions; unused ones are H or OH. Bridge positions count the residues as written; N and C are the ends. Square brackets hold non-standard residues; d marks the D form. Peptide text beside a SMILES is read from it. * marks the point of attachment. ξ: configuration not given here. ΔAla(Z-3-ureido) = NC(=O)N/C=C(\N)C(=O)O; X2 = NC1=NC(O)CC(C(N[*:1])C(=O)[*:2])N1; X1 = NC1=NCCC(C(N[*:1])C(=O)[*:2])N1; ξβ3hOrn = NCCCC(N)CC(=O)*; Dap = NC[CH](N)C(=O)O

How the values were obtained:
[1] = target: Ubiquitin carboxyl-terminal hydrolase 1 (Homo sapiens) (UniProt O94782); assay: Inhibitors of USP1/UAF1: Pilot qHTS (AID 504865); also: nearly all actives have a fitted effect of over 35% in size; also: potency is read from the fitted curve at half-maximal effect
How it was run: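 1nM USP1/UAF1 + cpd, 15 min RT; start w/ Ub-Rho 150nM final; kinetic FL 480/540 nm, 6 reads q60 s. Buffer 50mM HEPES pH 7.8, 0.5mM EDTA, 1mM TCEP, 0.01% Tween-20, 0.1 mg/ml BSA.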

[2] = qHTS profiling for inhibitors of Plasmodium falciparum proliferation (AID 504749); also: potency is read from the fitted curve at half-maximal effect; as to all read-outs here: nearly all actives have a fitted effect of over 60% in size; details: P. falciparum in erythrocytes, SYBR Green DNA, 72 h; for activity, negative = inhibition: at 28.7 µM (top of the series)
How it was run: (§1)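 SYBR Green fluorescence of parasite DNA, read after lysis and overnight dark incubation, measured growth over 72 h in erythrocyte culture at 0.3% parasitemia and 2.5% hematocrit. Data normalised to DMSO and 0.29 uM artemisinin, with plate-drift correction.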

[3] = test system: ATS189; assay: as above; details: P. falciparum in erythrocytes, SYBR Green DNA, 72 h; series mostly up to 28.7 µM
How it was run: as §1

[4] = test system: CP185; assay: as above; details: P. falciparum in erythrocytes, SYBR Green DNA, 72 h; series mostly up to 28.7 µM
How it was run: as §1

[5] = test system: CP201; assay: as above; details: P. falciparum in erythrocytes, SYBR Green DNA, 72 h; series mostly up to 28.7 µM
How it was run: as §1

[6] = test system: CP238; assay: as above; details: P. falciparum in erythrocytes, SYBR Green DNA, 72 h; series mostly up to 28.7 µM
How it was run: as §1

[7] = test system: CP252; assay: as above; details: P. falciparum in erythrocytes, SYBR Green DNA, 72 h; series mostly up to 28.7 µM
How it was run: as §1

[8] = test system: CP265; assay: as above; details: P. falciparum in erythrocytes, SYBR Green DNA, 72 h; series mostly up to 28.7 µM
How it was run: as §1

[9] = test system: CP286; assay: as above; details: P. falciparum in erythrocytes, SYBR Green DNA, 72 h; series mostly up to 28.7 µM
How it was run: as §1

[10] = test system: CP305; assay: as above; details: P. falciparum in erythrocytes, SYBR Green DNA, 72 h; series mostly up to 28.7 µM
How it was run: as §1

[11] = test system: CP325; assay: as above; details: P. falciparum in erythrocytes, SYBR Green DNA, 72 h; series mostly up to 28.7 µM
How it was run: as §1

[12] = test system: FAB9; assay: as above; details: P. falciparum in erythrocytes, SYBR Green DNA, 72 h; series mostly up to 28.7 µM
How it was run: as §1

[13] = test system: PC49; assay: as above; details: P. falciparum in erythrocytes, SYBR Green DNA, 72 h; series mostly up to 28.7 µM
How it was run: as §1

[14] = target: Cytochrome P450 3A4 (Homo sapiens) (UniProt P08684); assay: qHTS Assay for Inhibitors and Substrates of Cytochrome P450 3A4 (AID 884); also: nearly all actives have a fitted effect of over 50% in size; also: potency is read from the fitted curve at half-maximal effect
How it was run: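 Luminescent readout of luciferin produced by CYP3A4 (20 nM) dealkylation of Luciferin-PPXE, 25 uM (its KM). NADPH-driven reaction ran 60 min at RT after 10 min compound preincubation; data scaled to 57 uM ketoconazole as 100% inhibition.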

[15] = target: Cytochrome P450 3A4 (Homo sapiens) (UniProt P08684); assay: qHTS Assay for Activators of Cytochrome P450 3A4 (AID 885); also: nearly all actives have a fitted effect of over 65% in size
How it was run: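 Activators are scored by enhanced luminescence from CYP3A4 conversion of luciferin-PPXE (25uM, equal to KM) to luciferin, after 60 min at RT with an NADPH-regenerating system.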

[16] = target: DNA dC->dU-editing enzyme APOBEC-3G (Homo sapiens) (UniProt Q9HC16); assay: qHTS for inhibitors of Vif-A3G interactions: Validation (AID 588379); also: potency is read from the fitted curve at half-maximal effect
How it was run: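 Yellow fluorescence (Ex 488, Em 500-530) of Vif-coexpressing HeLa A3G-eYFP cells, scanned by Acumen cytometer, reports blocked A3G degradation. Cells plated at 700/well overnight at 37 deg C before compound addition, then a further overnight compound incubation at 37 deg C.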

[17] = target: Luciferin 4-monooxygenase (Photinus pyralis) (UniProt P08659); assay: Biochemical firefly luciferase enzyme assay for NPC (AID 624030); also: nearly all actives have a fitted effect of over 70% in size; also: potency is read from the fitted curve at half-maximal effect
How it was run: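 Direct inhibition of firefly luciferase enzyme (10 nM final, 50 mM Tris Acetate) assessed by luminescence within 5 minutes. Percent activity scaled between DMSO and PTC124 positive control, with concentration-effect curves classified by fit quality and response.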

[18] = Confirmation and Secondary Assay for Modulators of Hemoglobin Beta Chain Splicing at IVS2 654 locus (AID 910);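 also: HeLa cells stably carrying EGFP split by mutant beta-globin IVS2-654 intron; per-well total GFP intensity by laser scanning cytometry after 2-day treatment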
How it was run: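 Readout: per-well total peak green fluorescence (488 nm ex, 500–520 nm em) from objects 5–250 µm, reflecting correct splicing of an EGFP-654 reporter. Compounds were applied for 2 days at 37 °C to overnight-plated HeLa EGFP-654 cells; controls were DMSO and 500 nM IVS2-654 PNA.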

Luciferin 4-monooxygenase (Photinus pyralis), sequence (P08659 whole entry, looked up): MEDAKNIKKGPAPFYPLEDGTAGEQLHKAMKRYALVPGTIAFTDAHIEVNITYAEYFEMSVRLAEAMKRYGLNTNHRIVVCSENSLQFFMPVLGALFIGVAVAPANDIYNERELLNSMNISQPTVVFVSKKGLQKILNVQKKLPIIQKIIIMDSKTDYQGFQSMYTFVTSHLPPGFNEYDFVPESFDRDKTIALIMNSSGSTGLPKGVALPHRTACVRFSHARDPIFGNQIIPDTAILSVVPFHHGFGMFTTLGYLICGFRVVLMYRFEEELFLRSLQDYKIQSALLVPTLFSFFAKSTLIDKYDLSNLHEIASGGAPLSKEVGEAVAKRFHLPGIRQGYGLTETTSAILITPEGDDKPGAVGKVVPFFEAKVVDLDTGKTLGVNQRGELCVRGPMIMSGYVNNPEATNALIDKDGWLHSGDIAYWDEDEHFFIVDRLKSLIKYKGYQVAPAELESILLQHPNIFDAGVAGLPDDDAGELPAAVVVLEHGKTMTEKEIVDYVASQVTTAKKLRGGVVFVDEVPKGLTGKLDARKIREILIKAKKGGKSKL
Cytochrome P450 3A4 (Homo sapiens), sequence (P08684 whole entry, looked up): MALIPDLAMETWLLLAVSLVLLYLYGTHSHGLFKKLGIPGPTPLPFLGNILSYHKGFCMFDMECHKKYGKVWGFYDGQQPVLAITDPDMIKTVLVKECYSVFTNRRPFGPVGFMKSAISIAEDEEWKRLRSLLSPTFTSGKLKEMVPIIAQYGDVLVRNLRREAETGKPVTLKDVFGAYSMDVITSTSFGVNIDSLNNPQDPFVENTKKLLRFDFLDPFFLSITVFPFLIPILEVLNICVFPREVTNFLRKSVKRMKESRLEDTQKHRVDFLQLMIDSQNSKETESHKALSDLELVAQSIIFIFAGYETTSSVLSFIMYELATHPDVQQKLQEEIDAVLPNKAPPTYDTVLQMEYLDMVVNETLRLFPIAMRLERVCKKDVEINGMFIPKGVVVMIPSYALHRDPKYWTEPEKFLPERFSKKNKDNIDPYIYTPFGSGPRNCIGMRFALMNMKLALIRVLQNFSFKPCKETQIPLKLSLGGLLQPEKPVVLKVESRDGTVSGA
Ubiquitin carboxyl-terminal hydrolase 1 (Homo sapiens), sequence (O94782 whole entry, looked up): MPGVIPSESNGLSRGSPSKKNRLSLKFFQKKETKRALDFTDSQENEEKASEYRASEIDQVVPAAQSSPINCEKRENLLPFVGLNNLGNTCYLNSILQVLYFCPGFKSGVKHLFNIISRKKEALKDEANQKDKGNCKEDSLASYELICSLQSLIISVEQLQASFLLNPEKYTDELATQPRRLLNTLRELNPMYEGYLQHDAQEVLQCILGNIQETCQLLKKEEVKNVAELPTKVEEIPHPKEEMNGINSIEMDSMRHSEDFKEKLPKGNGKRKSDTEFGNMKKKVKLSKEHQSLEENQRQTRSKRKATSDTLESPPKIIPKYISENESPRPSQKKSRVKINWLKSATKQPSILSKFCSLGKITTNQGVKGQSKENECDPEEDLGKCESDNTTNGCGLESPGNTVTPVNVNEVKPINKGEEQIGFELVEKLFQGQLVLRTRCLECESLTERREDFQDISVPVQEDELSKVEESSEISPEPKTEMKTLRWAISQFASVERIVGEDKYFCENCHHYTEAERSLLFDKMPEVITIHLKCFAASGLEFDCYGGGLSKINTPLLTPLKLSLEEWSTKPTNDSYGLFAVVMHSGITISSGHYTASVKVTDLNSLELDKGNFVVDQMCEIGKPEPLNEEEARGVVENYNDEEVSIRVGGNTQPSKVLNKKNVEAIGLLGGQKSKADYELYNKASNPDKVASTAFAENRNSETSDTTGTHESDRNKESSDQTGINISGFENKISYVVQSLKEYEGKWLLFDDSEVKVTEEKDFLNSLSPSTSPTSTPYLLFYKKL
DNA dC->dU-editing enzyme APOBEC-3G (Homo sapiens), sequence (Q9HC16 whole entry, looked up): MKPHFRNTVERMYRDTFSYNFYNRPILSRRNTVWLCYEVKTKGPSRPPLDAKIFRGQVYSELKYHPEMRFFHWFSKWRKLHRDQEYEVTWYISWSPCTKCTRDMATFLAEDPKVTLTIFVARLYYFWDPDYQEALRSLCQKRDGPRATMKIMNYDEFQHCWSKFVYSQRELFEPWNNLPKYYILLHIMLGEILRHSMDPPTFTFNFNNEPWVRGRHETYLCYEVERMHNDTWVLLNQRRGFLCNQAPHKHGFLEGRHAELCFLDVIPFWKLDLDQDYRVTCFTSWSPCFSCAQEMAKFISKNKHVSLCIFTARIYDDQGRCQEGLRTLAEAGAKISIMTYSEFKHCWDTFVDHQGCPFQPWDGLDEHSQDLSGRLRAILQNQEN

O=C(O)c1ccccc1-c1c2cc(Br)c(=O)c(Br)c-2oc2c(Br)c(O)c(Br)cc12
Potency [1]: inactive
activity, negative = inhibition ([2]; parasite line A): 7.94%
activity, negative = inhibition ([2]; parasite line B): -13.6%
Potency [3]: inactive
Potency [4]: inactive
Potency [5]: inactive
Potency [6]: inactive
Potency [7]: inactive
Potency [8]: inactive
Potency [9]: inactive
Potency [10]: inactive
Potency [11]: inactive
Potency [12]: inactive
Potency [13]: inactive

COc1ccc2c(c1OC)C(Cc1ccccc1)N1CCc3cc4c(cc3C1=C2)OCO4 (centres undefined)
Potency [14]: 0.199 µM (active)
Potency [15]: inactive
Potency [1]: 39.8 µM (active)
Potency [16]: inactive

COc1cc2c(C(=O)c3ccccc3)c3c4c(cc(OC)c(OC)c4c2cc1OC)CCN3C
Potency [14]: 1.26 µM (active)
Potency [15]: inactive
Potency [1]: 25.1 µM (active)
Potency [16]: inactive

O=c1cc(-c2ccc(O)cc2)oc2cccc(O)c12
Potency [14]: 0.794 µM (active)
Potency [15]: inactive
Potency [1]: inactive
Potency [16]: inactive

Cn1cc(O)nc1NC(=O)Nc1cccc(Cl)c1
Potency [1]: inactive
Potency [17]: inactive
activity, negative = inhibition ([2]; parasite line A): -22.2%
activity, negative = inhibition ([2]; parasite line B): -22.3%
Potency [3]: inactive
Potency [4]: inactive
Potency [5]: inactive
Potency [6]: inactive
Potency [7]: inactive
Potency [8]: inactive
Potency [9]: inactive
Potency [10]: inactive
Potency [11]: inactive
Potency [12]: inactive
Potency [13]: inactive

NCCCC(N)CC(=O)NCC1NC(=O)C(CO)NC(=O)C(N)CNC(=O)C(C2CCN=C(N)N2)NC(=O)/C(=C/NC(N)=O)NC1=O (stereo not drawn) (H-[Dap]S[Dap](ξβ3hOrn)[ΔAla(Z-3-ureido)][X1]; lactam 1-C; configuration not given here)
Potency [1]: inactive
Potency [17]: inactive
activity, negative = inhibition ([2]; parasite line A): 10.1%
activity, negative = inhibition ([2]; parasite line B): 0.112%
Potency [3]: inactive
Potency [4]: inactive
Potency [5]: inactive
Potency [6]: inactive
Potency [7]: inactive
Potency [8]: inactive
Potency [9]: inactive
Potency [10]: inactive
Potency [11]: inactive
Potency [12]: inactive
Potency [13]: inactive

COc1cc2c(C=O)c3c4c(cc(OC)c(OC)c4c2cc1OC)CCN3C
Potency [14]: 2 µM (active)
Potency [15]: inactive
Potency [1]: 22.4 µM (active)
Potency [16]: 21.1 µM (active)

COc1cccc2c1C(=O)CC(c1ccccc1)O2 (centres undefined)
Potency [14]: inactive
Potency [1]: inactive
Potency [16]: inactive

Cc1csc(-c2nc3ccccc3n2C)n1
Potency [14]: 31.6 µM (active)
Potency [15]: inactive
Potency [1]: inactive
Potency [16]: inactive

O=C(OCC1OC(OC(=O)c2cc(O)c(O)c(OC(=O)c3cc(O)c(O)c(O)c3)c2)[C@@H](OC(=O)c2cc(O)c(O)c(OC(=O)c3cc(O)c(O)c(O)c3)c2)C(OC(=O)c2cc(O)c(O)c(OC(=O)c3cc(O)c(O)c(O)c3)c2)C1OC(=O)c1cc(O)c(O)c(OC(=O)c2cc(O)c(O)c(O)c2)c1)c1cc(O)c(O)c(OC(=O)c2cc(O)c(O)c(O)c2)c1 (some centres undefined)
Potency [14]: 3.98 µM (active)
Potency [15]: inactive
outcome [18]: inactive
Potency [1]: 3.98 µM (active)
Potency [17]: 12.8 µM (active)
Potency ([2]; parasite line A): 2.51 µM (active)
Potency ([2]; parasite line B): 3.55 µM (active)
Potency [3]: 2.51 µM (active)
Potency [4]: 2.82 µM (active)
Potency [5]: 4.78 µM (active)
Potency [6]: 2.51 µM (active)
Potency [7]: 2.51 µM (active)
Potency [8]: 2.51 µM (active)
Potency [9]: 2.24 µM (active)
Potency [10]: 3.38 µM (active)
Potency [11]: 3.01 µM (active)
Potency [12]: 11.2 µM (active)
Potency [13]: 11.2 µM (active)

CCOc1ccc(/C=C/C(=O)c2cccs2)cc1
Potency [14]: inactive
Potency [1]: inactive
Potency [16]: inactive

Cc1ccc2oc(-c3ccccc3)cc(=O)c2c1
Potency [1]: inactive
Potency [16]: inactive

CC(C)CC(NC(=O)C(COC(C)(C)C)NC(=O)C(Cc1ccc(O)cc1)NC(=O)C(CO)NC(=O)C(Cc1c[nH]c2ccccc12)NC(=O)C(Cc1cnc[nH]1)NC(=O)C1CCC(=O)N1)C(=O)NC(CCCN=C(N)N)C(=O)N1CCCC1C(=O)NNC(N)=O (centres undefined)
Potency [1]: inactive
Potency [17]: inactive
activity, negative = inhibition ([2]; parasite line A): 11.9%
activity, negative = inhibition ([2]; parasite line B): 5.86%
Potency [3]: inactive
Potency [4]: inactive
Potency [5]: inactive
Potency [6]: inactive
Potency [7]: inactive
Potency [8]: inactive
Potency [9]: inactive
Potency [10]: inactive
Potency [11]: inactive
Potency [12]: inactive
Potency [13]: inactive

CC(=O)OC1CCC2(C)C(=CCC3C2CCC2(C)C3C[C@@H]3O[C@]32C(C)=O)C1 (some centres undefined)
Potency [14]: inactive
Potency [1]: inactive
Potency [16]: inactive

OC[C@H]1O[C@@H](OC[C@H]2O[C@@H](O)[C@H](O)[C@@H](O)[C@@H]2O)[C@H](O)[C@@H](O)[C@@H]1O
Potency [14]: inactive
Potency [1]: inactive
Potency [16]: inactive

COc1ccc(-c2oc3cc(OC)ccc3c(=O)c2O)cc1
Potency [1]: inactive
Potency [16]: inactive

CC1CCC2[C@](C)(CO)C(O)CC[C@]2(C)C12CCC(CO)(CCO)O2 (some centres undefined)
Potency [14]: inactive
Potency [1]: inactive
Potency [16]: inactive

C[C@H]1O[C@@H](O[C@H]2[C@@H](O)C[C@H](O[C@H]3[C@@H](O)C[C@H](O[C@H]4CC[C@]5(C)C6CC[C@]7(C)[C@@H](C8=CC(=O)OC8)CC[C@]7(O)C6CC[C@@H]5C4)O[C@@H]3C)O[C@@H]2C)C[C@H](O)[C@@H]1O (some centres undefined)
Potency [14]: inactive
Potency [1]: inactive
Potency [16]: inactive

C[C@H](C(=O)O)c1cccc(C(=O)c2ccccc2)c1
Potency [1]: inactive
Potency [16]: inactive

O=C(/C=C/c1ccccc1)c1cccs1
Potency [14]: inactive
Potency [1]: inactive
Potency [16]: inactive

NCCCC(N)CC(=O)NC1CNC(=O)C(C2CC(O)N=C(N)N2)NC(=O)/C(=C/NC(N)=O)NC(=O)C(CO)NC(=O)C(CO)NC1=O (stereo not drawn) (ξβ3hOrn-[Dap]SS[ΔAla(Z-3-ureido)][X2]; lactam 1-C; configuration not given here)
Potency [1]: inactive
Potency [17]: inactive
activity, negative = inhibition ([2]; parasite line A): 5.91%
activity, negative = inhibition ([2]; parasite line B): 6.39%
Potency [3]: inactive
Potency [4]: inactive
Potency [5]: inactive
Potency [6]: inactive
Potency [7]: inactive
Potency [8]: inactive
Potency [9]: inactive
Potency [10]: inactive
Potency [11]: inactive
Potency [12]: inactive
Potency [13]: inactive

CCC1NC(=O)C(NC(=O)c2ncccc2O)C(C)OC(=O)C(c2ccccc2)NC(=O)C2CC(=O)CCN2C(=O)C(Cc2ccccc2)N(C)C(=O)C2CCCN2C1=O (centres undefined)
Potency [1]: inactive
Potency [17]: inactive
activity, negative = inhibition ([2]; parasite line A): -20.9%
activity, negative = inhibition ([2]; parasite line B): -28.7%
Potency [3]: inactive
Potency [4]: inactive
Potency [5]: inactive
Potency [6]: inactive
Potency [7]: inactive
Potency [8]: inactive
Potency [9]: inactive
Potency [10]: inactive
Potency [11]: inactive
Potency [12]: inactive
Potency [13]: inactive
